Laboratory results as given in PubChem BioAssay.
Activity calls are given as the source filed them. Cut-off read from the data, not from the text of the source, unless noted: active = inhibition above about 25%; inactive = the rest.

Legend:
[1] = biological target: Nuclear receptor coactivator 3 (Homo sapiens) (UniProt Q9Y6Q9); assay: NCOA3 GAL4-fusion reporter inhibition – cell-based, luminescence, quadruplicate, confirmation (AID 588792;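 active = mean inhibition over 43.08%, the solvent-only control mean plus 3 SD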;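 note: 0% = DMSO treated cells and 100% = gossypol at 36 µM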); conditions: HEK293 GAL4-SRC3 luciferase reporter, at 3.6 µM, stronger effect = higher value
[2] = test system: transactivating tegument protein VP16 (Human herpesvirus 1), Gal4-VP16 luciferase reporter; assay: repression of VP16-driven luciferase reporter – cell-based, luminescence, high throughput, counter-screen for SRC3 inhibitor project (AID 588794; in the data active = inhibition above about 30%); conditions: mammalian cells, at 3.6 µM, stronger effect = higher value
[3] = biological target: Nuclear receptor coactivator 1 (Homo sapiens) (UniProt Q15788); assay: NCOA1 GAL4-fusion reporter inhibition – cell-based, luminescence, quadruplicate, confirmation (AID 588820;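 active = mean inhibition above 46.68%, the untreated control wells mean plus 3 SD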;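 note: 0% = DMSO wells and 100% = gossypol 36 µM treated wells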); conditions: HEK293 GAL4-SRC1 luciferase reporter, at 3.6 µM, stronger effect = higher value
[4] = repression of VP16-driven luciferase reporter – cell-based, luminescence, high throughput, counter-screen for SRC1 inhibitor project (AID 588824); conditions: cell-based VP16 transactivation luciferase luminescence; at 3.6 µM; stronger effect = higher value
[5] = test system: transactivating tegument protein VP16 (Human herpesvirus 1); assay: compounds suppressing VP16-driven luciferase signal – cell-based, luminescence, single concentration, counter-screen for SRC2 inhibitor project (AID 652007; in the data active = inhibition above about 36%); conditions: cell-based VP16 transactivation luciferase reporter, at 8.9 µM, stronger effect = higher value
[6] = biological target: Nuclear receptor coactivator 2 (Homo sapiens) (UniProt Q15596); assay: inhibition of GAL4-SRC2 driven luciferase expression – cell-based, luminescence, HEK293, triplicate, confirmation (AID 652008;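 active = mean inhibition above 46.5%, the solvent-only control mean plus 3 SD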;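 note: 0% = DMSO-treated cells and 100% = Gossypol at 36 µM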); conditions: HEK293 GAL4-SRC2 luciferase reporter, at 8.9 µM, stronger effect = higher value

Measured: inhibition

Nuclear receptor coactivator 3 (Homo sapiens), sequence (Q9Y6Q9 whole entry, looked up, the tested form may be a part): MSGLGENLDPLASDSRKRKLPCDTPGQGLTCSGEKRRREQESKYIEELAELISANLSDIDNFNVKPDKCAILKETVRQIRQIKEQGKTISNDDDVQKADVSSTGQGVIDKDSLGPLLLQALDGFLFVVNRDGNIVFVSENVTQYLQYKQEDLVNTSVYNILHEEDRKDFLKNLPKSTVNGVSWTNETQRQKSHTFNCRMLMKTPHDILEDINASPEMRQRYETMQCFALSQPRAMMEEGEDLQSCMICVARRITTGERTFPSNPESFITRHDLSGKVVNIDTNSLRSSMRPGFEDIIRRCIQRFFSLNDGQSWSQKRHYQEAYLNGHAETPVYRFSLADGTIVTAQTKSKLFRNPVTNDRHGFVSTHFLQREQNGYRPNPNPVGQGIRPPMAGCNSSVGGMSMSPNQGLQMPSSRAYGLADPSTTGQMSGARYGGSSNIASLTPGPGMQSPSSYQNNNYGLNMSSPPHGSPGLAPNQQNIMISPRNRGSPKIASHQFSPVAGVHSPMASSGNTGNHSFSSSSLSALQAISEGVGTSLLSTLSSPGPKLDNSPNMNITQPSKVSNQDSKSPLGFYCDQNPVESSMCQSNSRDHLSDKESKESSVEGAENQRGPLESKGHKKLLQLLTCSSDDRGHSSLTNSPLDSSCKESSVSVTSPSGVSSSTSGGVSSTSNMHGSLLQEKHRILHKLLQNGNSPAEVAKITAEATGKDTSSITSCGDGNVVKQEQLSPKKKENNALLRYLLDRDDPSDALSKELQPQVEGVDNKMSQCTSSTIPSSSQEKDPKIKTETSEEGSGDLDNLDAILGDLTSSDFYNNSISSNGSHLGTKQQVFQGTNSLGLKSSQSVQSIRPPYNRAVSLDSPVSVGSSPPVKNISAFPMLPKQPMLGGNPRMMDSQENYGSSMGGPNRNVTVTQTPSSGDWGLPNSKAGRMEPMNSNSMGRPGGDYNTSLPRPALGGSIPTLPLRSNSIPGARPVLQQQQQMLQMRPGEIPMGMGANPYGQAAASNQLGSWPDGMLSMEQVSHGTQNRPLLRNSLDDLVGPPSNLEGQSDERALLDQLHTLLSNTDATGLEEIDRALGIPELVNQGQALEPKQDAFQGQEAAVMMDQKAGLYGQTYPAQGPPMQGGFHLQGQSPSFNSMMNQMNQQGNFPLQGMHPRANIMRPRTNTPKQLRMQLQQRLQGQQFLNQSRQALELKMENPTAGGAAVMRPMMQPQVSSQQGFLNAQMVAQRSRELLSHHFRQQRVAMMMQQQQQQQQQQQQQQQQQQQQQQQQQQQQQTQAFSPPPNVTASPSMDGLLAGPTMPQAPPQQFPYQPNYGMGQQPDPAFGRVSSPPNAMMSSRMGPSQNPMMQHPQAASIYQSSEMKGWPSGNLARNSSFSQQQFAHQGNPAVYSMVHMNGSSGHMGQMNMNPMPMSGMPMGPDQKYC
Nuclear receptor coactivator 1 (Homo sapiens), sequence (Q15788 whole entry, looked up, the tested form may be a part): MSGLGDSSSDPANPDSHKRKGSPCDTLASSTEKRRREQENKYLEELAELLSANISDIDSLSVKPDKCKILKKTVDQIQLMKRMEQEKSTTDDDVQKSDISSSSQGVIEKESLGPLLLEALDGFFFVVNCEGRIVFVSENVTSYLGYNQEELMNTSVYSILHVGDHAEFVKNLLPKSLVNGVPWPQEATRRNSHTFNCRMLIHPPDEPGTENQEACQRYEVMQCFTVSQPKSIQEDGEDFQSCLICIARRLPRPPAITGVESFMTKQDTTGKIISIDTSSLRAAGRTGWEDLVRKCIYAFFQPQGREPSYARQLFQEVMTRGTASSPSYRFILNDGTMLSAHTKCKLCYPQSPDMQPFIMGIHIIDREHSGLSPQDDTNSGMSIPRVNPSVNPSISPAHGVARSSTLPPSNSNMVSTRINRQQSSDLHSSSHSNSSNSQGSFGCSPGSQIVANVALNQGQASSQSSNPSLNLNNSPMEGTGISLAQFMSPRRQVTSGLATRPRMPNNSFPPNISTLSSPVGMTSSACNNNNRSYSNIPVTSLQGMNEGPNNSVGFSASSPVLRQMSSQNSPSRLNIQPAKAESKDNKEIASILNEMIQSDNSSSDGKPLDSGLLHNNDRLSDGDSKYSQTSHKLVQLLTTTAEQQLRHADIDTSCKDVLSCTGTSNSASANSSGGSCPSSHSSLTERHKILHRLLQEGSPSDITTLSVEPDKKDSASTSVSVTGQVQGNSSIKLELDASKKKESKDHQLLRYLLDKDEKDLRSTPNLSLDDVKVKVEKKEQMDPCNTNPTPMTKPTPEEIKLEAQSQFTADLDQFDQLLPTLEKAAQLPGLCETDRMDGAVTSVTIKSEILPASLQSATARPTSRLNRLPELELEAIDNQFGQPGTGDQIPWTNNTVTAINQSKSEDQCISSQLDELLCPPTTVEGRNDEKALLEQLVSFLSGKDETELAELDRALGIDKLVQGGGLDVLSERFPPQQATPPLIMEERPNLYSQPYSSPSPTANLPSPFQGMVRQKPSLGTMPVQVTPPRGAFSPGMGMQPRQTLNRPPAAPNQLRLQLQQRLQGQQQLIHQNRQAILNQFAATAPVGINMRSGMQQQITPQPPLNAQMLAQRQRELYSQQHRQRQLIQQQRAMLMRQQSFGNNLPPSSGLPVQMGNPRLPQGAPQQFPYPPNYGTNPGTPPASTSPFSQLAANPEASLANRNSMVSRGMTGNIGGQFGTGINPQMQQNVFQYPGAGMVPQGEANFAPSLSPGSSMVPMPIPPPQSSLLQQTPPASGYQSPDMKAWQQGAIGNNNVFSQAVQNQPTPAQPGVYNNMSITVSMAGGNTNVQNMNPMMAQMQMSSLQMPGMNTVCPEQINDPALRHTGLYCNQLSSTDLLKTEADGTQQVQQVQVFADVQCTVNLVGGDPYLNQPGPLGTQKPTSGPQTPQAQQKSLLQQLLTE
Nuclear receptor coactivator 2 (Homo sapiens), sequence (Q15596 whole entry, looked up, the tested form may be a part): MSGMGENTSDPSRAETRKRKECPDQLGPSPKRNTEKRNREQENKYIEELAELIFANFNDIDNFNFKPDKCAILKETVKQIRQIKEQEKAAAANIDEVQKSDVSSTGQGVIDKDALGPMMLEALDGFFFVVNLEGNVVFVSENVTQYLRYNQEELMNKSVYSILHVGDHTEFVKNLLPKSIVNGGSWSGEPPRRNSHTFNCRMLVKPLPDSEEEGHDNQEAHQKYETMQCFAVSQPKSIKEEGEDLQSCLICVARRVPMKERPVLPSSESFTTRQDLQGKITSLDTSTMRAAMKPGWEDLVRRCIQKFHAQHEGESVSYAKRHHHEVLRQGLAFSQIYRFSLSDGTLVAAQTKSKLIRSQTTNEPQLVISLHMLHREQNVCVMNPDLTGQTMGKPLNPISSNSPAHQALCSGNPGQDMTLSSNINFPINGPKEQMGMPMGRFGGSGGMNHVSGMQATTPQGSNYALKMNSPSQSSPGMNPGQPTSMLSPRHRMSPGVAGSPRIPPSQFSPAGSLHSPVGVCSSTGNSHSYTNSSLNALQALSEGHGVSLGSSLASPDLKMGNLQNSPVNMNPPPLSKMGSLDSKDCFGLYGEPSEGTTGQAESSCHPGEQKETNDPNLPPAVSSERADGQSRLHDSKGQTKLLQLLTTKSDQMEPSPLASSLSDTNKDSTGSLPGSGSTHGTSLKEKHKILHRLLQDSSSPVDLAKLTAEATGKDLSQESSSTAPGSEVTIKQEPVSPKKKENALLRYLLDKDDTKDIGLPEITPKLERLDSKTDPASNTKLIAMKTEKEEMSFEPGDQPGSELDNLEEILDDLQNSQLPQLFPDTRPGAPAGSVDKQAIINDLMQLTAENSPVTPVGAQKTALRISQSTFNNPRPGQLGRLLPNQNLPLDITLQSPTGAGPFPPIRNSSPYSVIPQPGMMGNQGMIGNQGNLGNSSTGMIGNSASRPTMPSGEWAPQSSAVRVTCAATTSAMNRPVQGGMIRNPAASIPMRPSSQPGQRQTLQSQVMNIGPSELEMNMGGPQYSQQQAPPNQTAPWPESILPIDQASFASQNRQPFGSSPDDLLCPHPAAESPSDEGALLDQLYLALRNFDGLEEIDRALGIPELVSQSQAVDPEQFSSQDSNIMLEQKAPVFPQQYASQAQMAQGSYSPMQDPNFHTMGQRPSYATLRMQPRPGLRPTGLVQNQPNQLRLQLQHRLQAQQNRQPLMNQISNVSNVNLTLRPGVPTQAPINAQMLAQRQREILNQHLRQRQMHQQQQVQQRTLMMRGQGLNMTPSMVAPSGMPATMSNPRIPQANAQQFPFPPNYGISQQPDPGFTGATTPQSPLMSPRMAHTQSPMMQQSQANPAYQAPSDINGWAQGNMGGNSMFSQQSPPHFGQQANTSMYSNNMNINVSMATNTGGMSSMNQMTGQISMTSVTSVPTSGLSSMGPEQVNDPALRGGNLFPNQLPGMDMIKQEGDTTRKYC

COc1ccc(CC(=O)Nc2cccc(-c3nnc(-c4ccccc4)o3)c2)cc1OC
inactive: [1] 10.5% | [3] -12.5% | [5] 27.1%
active: [2] 32.9% | [4] 41.1% | [6] 68.5%

CCn1c2ccccc2c2cnc(N=CN(C)C)c(C#N)c21
inactive: [1] 32% | [2] 19.6% | [3] 28.3% | [4] 21.4% | [5] -28.4% | [6] -0.33%

O=C(CCCc1nc(-c2ccccc2Cl)no1)NC1CCCC1
active: [6] 92.2%
inactive: [1] 36.4% | [2] -6.22% | [3] 22.9% | [4] -0.83% | [5] 26.2%

CC(=O)Nc1nc(-c2ccc3c(c2)CC(C)N3C(=O)C2CC2)c(C)s1 (centres undefined)
active: [1] 72.6% | [2] 58.6% | [3] 50.6% | [4] 62.7%
inactive: [5] -4.55% | [6] 41.8%
